# Experimental data reported in PubChem BioAssay AID504882 (Broad Institute, 2011).
# Out of some 1,200 compounds screened, about 290 (24%) were called active. Roughly 9% stayed inconclusive and do not appear here. These entries were drawn from the full list. Potency and affinity values are given separately. A number with no mark means an inactive call. No rule for the calls is given here.
# Experiment: LCL viability reduction – cell-based, plate reader, cherry-picks, set 2, cytotoxicity control, dose response (AID 504882);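 also: 0% = neutral control wells and -100% = positive control wells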
# Conditions: EBV lymphoblastoid cells (LCL) viability; series mostly up to 19.5 µM; activity change, negative = cytotoxicity: at the top concentration
row,SMILES,"activity change, negative = cytotoxicity"
1,COC(=O)c1cccc(COC(=O)c2ccccc2NC(=O)c2ccco2)c1,12.5%
2,C[C@]12CC[C@@H]3c4ccc(OS(=O)(=O)O)cc4CC[C@H]3[C@@H]1CCC2=O,24%
3,COc1ccccc1C(=O)NC(=O)CSc1nnc(N)s1,15.9%
4,c1csc(CNc2ncnc3ccc(-c4ccoc4)cc23)c1,-6.02%
5,COc1ccc(C(=O)CSc2nnc(Cc3ccccc3)o2)cc1,20.6%
6,CC[C@H]1OC(=O)[C@H](C)[C@@H](O[C@H]2C[C@@](C)(OC)[C@@H](O)[C@H](C)O2)[C@H](C)[C@@H](O[C@@H]2O[C@H](C)C[C@H](N(C)C)[C@H]2O)[C@](C)(O)C[C@@H](C)C(=NOCOCCOC)[C@H](C)[C@@H](O)[C@]1(C)O,20%
7,N=C1S/C(=C\c2ccccc2)C(=O)N1c1ccc(F)cc1,4.09%
8,CCC(=O)OC1c2ccccc2C(=O)N1Cc1ccccc1 (stereo not given),12.3%
9,CNc1ccc(Br)cc(C(=O)/C=C/c2cccc(OC)c2)c1=O,-33%
10,CC(=O)/C=C/c1ccccc1O,3.18%
11,CNc1ccc(Br)cc(C(=O)/C=C/c2cc(OC)ccc2OC)c1=O,12.3% [at 6.8 µM]
12,COC(=O)C1=C(C)N(CCCC(=O)O)C(=O)NC1c1cccc(Cl)c1Cl (stereo not given),16.1%
13,O=C(CSc1nnc(NC(=O)c2ccc3c(c2)OCO3)s1)NCc1ccco1,14%
14,CCOc1ccc(C(=O)Nc2nnc(SCC(=O)NCC3CCCO3)s2)cc1 (stereo not given),19.9%
15,COc1ccc(C(=O)OCC(=O)c2c[nH]c3ccccc23)cc1OC,-0.621%
16,O=C1NC(=O)/C(=C\c2ccc(OCc3cccc(C(=O)O)c3)c(Cl)c2)N1,2.65%
17,O=C(CN(Cc1cccs1)C(=O)CNS(=O)(=O)c1ccccc1)NCc1ccco1,9.67%
18,Cc1ccc(S(=O)(=O)N2CCN(C(=O)CSc3nnnn3C)C2)cc1,15.3%
19,O=C(O)/C=C/c1ccc(Cn2ccnc2)cc1,8.15%
20,Cc1ccccc1NC(=O)CN1C(=O)S/C(=C\c2cccn2-c2cccc(C(=O)O)c2)C1=O,10.6%
21,CC(C)[C@H](N[C@@H](C)c1ccccc1)c1c(O)ccc2ccccc12,4.74%
22,O=C(C1CC1)N1N=C(c2ccc(Br)cc2)CC1(O)C(F)(F)F (stereo not given),-4.6%
23,CN1CCN(CCOc2ccc(Cc3ccccc3)cc2)CC1,11.5%
24,CN(C)S(=O)(=O)c1ccc(Cl)c(C(=O)NCCNC(=O)c2cc(S(=O)(=O)N(C)C)ccc2Cl)c1,10.8%
25,CCCc1cc(=O)c2c(O)ccc(OC)c2o1,16.7%
26,O=c1cc(C2CCCCC2)[nH]c(=O)[nH]1,27.8%
27,CC(=O)OCC(=O)[C@@]1(O)CC[C@H]2[C@@H]3CCC4=CC(=O)CC[C@]4(C)[C@H]3[C@@H](O)C[C@@]21C,12.8%

row,SMILES,"activity change, negative = cytotoxicity"
1,O=C(CN1CCN(S(=O)(=O)c2ccc(F)cc2)CC1)Nc1cccc(C(F)(F)F)c1,0.696%
2,O=C(/C=C/Nc1cccc(C(F)(F)F)c1)C(F)(F)F,7.21%
3,O=C(c1ccco1)N1CCN(S(=O)(=O)/C=C/c2ccccc2)CC1,6.55%
4,O=C(Nc1ncccc1O)c1ccc(S(=O)(=O)NCc2ccco2)cc1,12%
5,CCOC(=O)C1=C(C)N(C)C(=O)NC1c1ccccc1OC (stereo not given),9.56%
6,Cc1cc(=S)[nH]c2ccccc12,4.96%
7,CC(=O)Oc1ccc(C(=O)Nc2cccnc2)cc1,12.1%
8,CC(C)CCNC(=O)C1CCN(S(=O)(=O)c2ccc3c(c2)CC(C)N3C(=O)C2CC2)CC1 (stereo not given),-4.93%
9,Cc1ccc2c(c1)N(CC(=O)N1CCCC1)C(=O)c1cccnc1O2,7.79%
10,Cc1ccc(S(=O)(=O)N[C@H](C(=O)N2CCC(C(=O)N[C@@H](CC(=O)O)C(=O)O)CC2)C(C)C)cc1,11%
11,Cc1ccc(NC(=O)c2ccc3c(c2)OCCO3)nc1,-13.1%
12,Cc1ccc(C(=O)Nc2ccc3c(c2)OCCO3)cc1,-1.25%
13,COc1ccc(OC)c(NC(=O)COC(=O)COc2ccc(Nc3ccccc3)cc2)c1,7.62%
14,Cc1cc(C)c(S(=O)(=O)N2CCN(C(=O)c3ccccc3OCc3c(C)noc3C)CC2)c(C)c1,10.4%
15,O=C(NCc1ccccc1Cl)C1CCCN1S(=O)(=O)c1ccc(F)cc1 (stereo not given),13.2%
16,Cc1ccc(/C=C/c2nc3ccccc3s2)s1,19%
17,COc1ccc(C=NNc2nc3ccccc3s2)cc1,-1.54%
18,N/C(=N\OC(=O)c1ccccc1)c1ccccn1,-14.6%
19,C[C@@H]1CN([C@@H](C)CO)S(=O)(=O)c2ccc(/C=C/c3ccccc3)cc2O[C@@H]1CN(C)Cc1ccc(C(=O)O)cc1,0.346%
20,O=C(NC1=NCCS1)c1cc2ccccc2o1,-0.76%
21,COc1ccc(C(=O)Nc2nnc(SCC(=O)NC3CC3)s2)cc1,2.73%
22,c1ccc(-c2cn3c4c(sc3n2)CCCC4)cc1,-0.762%
23,Cc1cc(C)n2nc(CC(=O)NC3CCCCCC3)nc2n1,20.7%
24,Cc1nc(SCC(=O)c2cccc([N+](=O)[O-])c2)n[nH]1,33.1%
25,COc1ccc2cc3c(N)nn(C(=O)c4cccc([N+](=O)[O-])c4)c3nc2c1,9.99%
26,CCn1c(SC(C)C)nnc1-c1c[nH]c2ccccc12,20.4%
27,CC(=O)c1cccc(NC(=O)Nc2ccc(C(=O)N3CCOCC3)cc2)c1,14.3%

row,SMILES,"activity change, negative = cytotoxicity"
1,COc1ccc(-c2csc(Nc3cccc(C)n3)n2)cc1OC,33.9%
2,CC[C@]1(C(=O)OC)[C@H]2C(=O)N(Cc3ccccc3)C(=O)[C@H]2[C@H]2CN=C(SCc3ccc(C#N)cc3)N21,4.38%
3,COc1ccc(CN2C(=O)c3cccnc3C2Nc2cc(Cl)ccc2OC)cc1 (stereo not given),14.9%
4,Clc1ccc(-c2cn3nc4c(nc3n2)CCCC4)cc1,-9.43%
5,COCCn1c(SCCN2CCOCC2)nc2c1c(=O)[nH]c(=O)n2C,11.5%
6,COc1cc2nc(N3CCN(C(=O)C4CCCO4)CC3)nc(N)c2cc1OC (stereo not given),12.8%
7,O=C(Nc1ccc2c(c1)C(=O)OC2)c1ccc(C(F)(F)F)cc1,5.14%
8,C/C(=N\Nc1ccc(C(F)(F)F)cc1[N+](=O)[O-])C(C)C,4.95%
9,COC(=O)c1ccc2nc(-c3cccc(N)c3)cn2c1,0.862%
10,CCOC(=O)Nc1ccc2c(c1)N(C(=O)CN(C)C)c1ccccc1CC2,7.62%
11,COc1ccc(-c2nc(C)ncc2-c2ccccc2)c(O)c1,11.5%
12,c1ccc(OCCSc2nnc3sc4ccccc4n23)cc1,8.57%
13,COc1ccc(N2C(=O)C(=O)/C(=C(/O)c3ccc(C)cc3)C2c2cccnc2)cc1 (stereo not given),5.14%
14,O=C1CCCCC1Sc1nnc(-c2ccc3c(c2)OCO3)o1 (stereo not given),4.58%
15,COc1ccc(NC(=O)NCCN2CCc3ccccc3C2)cc1,18.9%
16,COc1ccc(NC(=O)c2cc3ccccc3oc2=O)cc1,10.4% [at 6.8 µM]
17,N#Cc1c(NC(=O)CCCC(=O)O)sc2c1CCCCC2,14.1%
18,COC(=O)c1c(NC(=O)c2nn(C)cc2Cl)sc2c1CCCC2,0.608%
19,NC(=O)c1sc2nc3c(c(-c4ccccc4)c2c1N)CCC3,6.83%
20,Cc1ccc(NC(=O)NNS(=O)(=O)c2ccc(Br)cc2)cc1,16.9%
21,O=C(CSc1nc2ccccc2c(=O)n1CCCN1CCOCC1)Nc1ccc(Br)cc1,9.04%
22,CC(C)(C)c1ccc(C(=O)N2CCC(=O)N(C(CO)Cc3ccccc3)CC2)cc1 (stereo not given),10.8%
23,O=C(N1CCOCC1)N1CCN(S(=O)(=O)c2ccc(Cl)cc2)C1,14.1%
24,O=C(O)c1ccc(C=NNC(=O)c2cccc3ccccc23)cc1,11.4%
25,Cc1cccc(/C=N/NC(=O)CNc2cccc3ccccc23)n1,13%
26,COc1ccc(-c2[nH]ncc2/C=N\NS(=O)(=O)c2ccc(Cl)cc2)cc1,18.6%
27,O=[N+]([O-])c1ccc(Cl)c(S(=O)(=O)NCC2CCCO2)c1 (stereo not given),15.1%

row,SMILES,"activity change, negative = cytotoxicity"
1,CCN(c1ccccc1)S(=O)(=O)c1ccc(Cl)c(NC(=O)Nc2ccc(Cl)cc2C#N)c1,-10.7%
2,CCOc1ccc(OCc2cccc(C(=O)N3CCCCCC3)c2)cc1,-1.66%
3,COc1ccc(C(=O)NCCN2CCOCC2)cc1[N+](=O)[O-],24.8%
4,COc1cccc(/C=C2\SC(=S)N(CCC(=O)NCCc3ccc(O)cc3)C2=O)c1,-16.3%
5,COc1ccc(C(=O)Nn2c(SCC(=O)c3ccc(Cl)cc3)nc3ccccc3c2=O)cc1,-13.5%
6,COc1ccc(C(=O)NCCNc2nc3cc(C)c(C)cc3cc2C)cc1,-19.9%
7,COc1ccc(-c2cc3c(=O)n(CC(=O)NCCCN4CCN(Cc5ccccc5)CC4)ncn3n2)cc1,14.3%
8,Cc1cccc(C)c1Nc1nc2ccccc2o1,22.6%
9,O=c1[nH]c(Nc2nc3ccccc3o2)nc2c1CCCC2,2.31% [at 6.8 µM]
10,COc1ccc(-n2c(C)c(C(C)=O)c3cc(OC(C)=O)ccc32)cc1,2.71%
11,CC(=O)Nc1ccc(OCCCNC(=O)c2c(-c3ccccc3)noc2C)cc1,9.93%
12,COc1ccccc1NC(=O)Cn1nnc(-c2ccccc2NS(=O)(=O)c2ccccc2)n1,-15.3%
13,CCN(CC)Cc1cc(Nc2ccnc3cc(Cl)ccc23)ccc1O,-7.97%
14,O=C1CSC(=S)N1Cc1ccccc1,0.821%
15,CC(=O)O[C@H]1CC[C@@]2(C)C(=CC[C@H]3[C@@H]4CC[C@H](C(C)=O)[C@@]4(C)CC[C@@H]32)C1,16.2%
16,Cc1ccc(N=c2c([N+](=O)[O-])nn(-c3ccc4c(c3)OCCO4)n2O)cc1F,18.8% [at 6.8 µM]
17,COCCNC(=O)C(=O)NCC1OCCN1C(=O)c1ccc(Cl)cc1 (stereo not given),35.3%
18,CCCn1c(C)cc(C(=O)COC(=O)c2ccc[nH]c2=O)c1C,13.9%
19,COc1cc2oc(=O)cc(-c3ccc(-c4ccc(N(C)C)cc4)cc3)c2c(OC)c1OC,13.8%
20,Cc1nn(CCCC(=O)Nc2cccnc2Cl)c(C)c1[N+](=O)[O-],10.4%
21,Cc1sc2nc(SCC(=O)OC(C)C)n(C)c(=O)c2c1C,3.72%
22,COCCn1c(C)cc(C(=O)COC(=O)c2n[nH]c3ccccc23)c1C,8.34%
23,Cc1nn(C(C)(C)C)c(C)c1/C=N/OC(=O)Nc1ccc(Cl)c(Cl)c1,2.85%
24,CCCCCCCCOC(=O)/C=C/c1c(C)[nH]c(=O)[nH]c1=O,31.3%
